Bioassay records: PubChem, National Center for Advancing Translational Sciences (NCATS)
LmPK inhibitor: inhibitors of Leishmania mexicana pyruvate kinase; purified LmPK, Kinase-Glo ATP luminescence, 1 h; Potency, µM (highest dose often 57.5 µM), for the others: top-dose activity change, negative = inhibition, hits mostly inhibitors; hit rate 0.37% among 290,000; Q27686; further: potency means the concentration at half of the fitted maximal effect; on the % scale 0 is the no-effect control and ±100 the full control effect
Target sequence (Q27686 whole entry, looked up): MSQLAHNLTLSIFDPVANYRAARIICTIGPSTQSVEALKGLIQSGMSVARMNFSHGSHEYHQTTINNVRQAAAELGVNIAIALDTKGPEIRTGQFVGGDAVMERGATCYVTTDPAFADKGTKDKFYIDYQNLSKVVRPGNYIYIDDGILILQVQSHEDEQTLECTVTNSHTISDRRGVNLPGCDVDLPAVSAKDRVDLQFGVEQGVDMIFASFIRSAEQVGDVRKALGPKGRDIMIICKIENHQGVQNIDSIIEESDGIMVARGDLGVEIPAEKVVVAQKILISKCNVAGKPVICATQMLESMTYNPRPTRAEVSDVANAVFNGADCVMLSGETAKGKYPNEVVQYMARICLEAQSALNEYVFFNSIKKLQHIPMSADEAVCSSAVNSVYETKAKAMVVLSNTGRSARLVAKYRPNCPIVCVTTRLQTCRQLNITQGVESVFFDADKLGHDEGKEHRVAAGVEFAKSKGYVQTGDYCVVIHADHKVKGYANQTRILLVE
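In 50 mM imidazole pH 7.2 with 7 mM MgCl2, LmPK (0.1 nM) turned over PEP (0.5 mM) and ADP (0.1 mM) for 1 h at room temperature. Luciferase read-out of ATP.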
CHX counter: counter-screen for Shiga toxin inhibitors: cycloheximide protein synthesis inhibition. cell reporter, cycloheximide protein synthesis inhibition counterscreen. max response, %. hit rate 12% among 300,000. AID 2314; in the data active means max response mostly above about 13%, no sharp cut-off; inactive means mostly below about 14%; further: read at 38.3 µM for the half of the compounds with a filed dose; 0% is about no effect
Pf growth 96h: inhibits malaria parasite growth, 96 h; P. falciparum luciferase reporter growth, 96 h; Potency, µM (top dose mostly 28.7 µM), without a hit: at the highest dose activity change, negative = inhibition, actives largely listed as inhibitors; hit rate 6.9% among 320,000; further: potency means the concentration at half of the fitted maximal effect; on the % scale 0 is the no-effect control and ±100 the full control effect
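Plates of compound plus infected erythrocytes (2% hematocrit, 0.05% parasitemia final) incubate 96 hours, 37 C, 5% CO2. Detection reagent added; reduced luminescence from the parasites' luciferase reporter flags inhibition.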
Pf growth 48h: P. falciparum growth inhibition at 48 hours (one generation). hit rate 5.9% among 310,000. Potency, µM (highest dose often 28.7 µM), for inactives: at the highest dose activity change, negative = inhibition, usual class: inhibitors. P. falciparum luciferase growth in erythrocytes, 48 h; further: potency means the concentration at half of the fitted maximal effect; on the % scale 0 is the no-effect control and ±100 the full control effect
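Parasite viability was followed by luminescence of a genomically integrated firefly luciferase. Cultures held 0.1% parasitemia at 2% hematocrit (final), incubated under 5% CO2 at 37 C.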
Shiga toxin inh: inhibitors of Shiga toxin in Vero cells; Vero cells, Shiga toxin protein synthesis inhibition reporter; inhibition, % at 38.7 µM; hit rate 9.2% among 290,000; AID 2315; in the data active means inhibition mostly above about 28%, no sharp cut-off; inactive means mostly below about 43%; further: 0% is about no effect
Numbers without * were called inactive; u = inconclusive; x = not tested or not shown; + = active, no number; [ ] = dose if it differs, or a comment. An excerpt weighted towards active compounds, which were near 22% of everything screened. Unless noted, the call rests on the fitted dose curve; in most records, active means well fitted inhibition curve with a large enough effect; inconclusive means small, poorly fitted or top-dose-only effect, or another doubt; inactive means no such curve, though single readings can be large or run the other way.

SMILES	LmPK inhibitor	CHX counter	Pf growth 96h	Pf growth 48h	Shiga toxin inh
CC(/C=N/n1c(-c2ccccc2)n[nH]c1=S)=C\c1ccco1	-16%	-1	20%	3%	-11
COC(=O)c1cc(OC)c(OC)cc1NC(=O)c1ccc(C)o1	3%	6	5.2µM*	x	-15
CNc1c([N+](=O)[O-])cnn1-c1ccc(Cl)cc1	-1%	-3	57%	6%	11
CCN1CCN(c2ccc(NC(=O)c3ccc4c(c3)[nH]c(=O)n4Cc3ccc(OC)cc3)cc2)CC1	-3%	-2	10µM*	u	-11
CC1=C/C(=C\C=C(C#N)C#N)N(C)c2ccccc21	-5%	-2	4%	18%	-11
CCc1nnc(NC(=O)c2sc3nc4c(cc3c2N)CCCCCC4)s1	5%	13*	76%	19%	59
Cc1nnc(SCC(=O)Nc2ccc(N(C)C)cc2)[nH]c1=O	x	7	x	x	25
C/C(=N/NS(=O)(=O)c1ccc(C)cc1)c1c(O)c2ccccc2oc1=O	-2%	0	-3%	2%	-1
CC1=C(/C=C/C(=C/C=C/C(C)=C/C(=O)O)c2ccc(C)cc2)C(C)(C)CCC1	x	61*	x	x	91*
CCn1nnc2sc3c(c2c1=O)CCC(C)C3 (configuration not stated)	3%	38*	0%	52%	25
COc1ccc([N+](=O)[O-])c(OC)c1C(=O)NC(=O)Nc1c(F)c(F)c(F)c(F)c1F	-6%	-3	4.7µM*	x	-4
Cc1cc(NC(=O)c2ccccc2)n(C)n1	9%	-1	38%	-4%	-7
CCOC(=O)N1CCC(NC(=O)c2cc(S(=O)(=O)N3CCCC3)cn2C)CC1	5%	-2	0.41µM*	7.4µM*	-16
CC1Cc2ccccc2N1C(=O)c1ccc2snnc2c1 (configuration not stated)	2%	-5	-17%	-18%	-20
CS(=O)(=O)c1ccc(C(=O)Nc2ccc(N3CCCC3)cc2)c(Cl)c1	-3%	-1	u	u	15
O=C(c1ccc(Cl)c(Cl)c1)N1CCN(c2ccccn2)CC1	-3%	1	u	-2%	-7
CC(OC(=O)C1CCN(c2ccc(C(F)(F)F)cn2)CC1)C(=O)Nc1ccc(S(N)(=O)=O)cc1 (configuration not stated)	-4%	13	13µM*	u	-4
C[C@@H]1C[C@@H]2[C@H]([C@H]3C=C(COC(=O)c4ccccc4)[C@@H](O)[C@]4(O)[C@@H](O)C(OC(=O)c5ccccc5)=C[C@@]14C3=O)C2(C)C	x	17	x	x	24*
Cc1ccc(S(=O)(=O)NCc2ccc(C(=O)NCCc3ccc(S(N)(=O)=O)cc3)cc2)cc1	8%	6	2%	-19%	-7
COc1cccc(C(=O)Oc2ccc(/C=N/NC(=O)c3ccncc3)cc2OC)c1	-10%	-1	38%	3%	-8
Cc1ncoc1C(=O)Nc1ccc(Oc2ccccc2)cc1	-16%	54*	-9%	121%	153*
COCc1ccc(CN2CCCCC2C(=O)Nc2ccc(Oc3ccccc3)nc2)o1 (configuration not stated)	-1%	8	u	u	13
CCN(CC(=O)Nc1c(Cl)cccc1Cl)C(=O)C1CCN(c2ncnc3sc(C)c(C)c23)CC1	x	x	-24%	u	x
CCN(CC)C(=O)Cn1cc(C(=O)C(=O)N2CCN(c3ccc(OC)cc3)CC2)c2ccccc21	-9%	-10	57%	-9%	-7
O=C(O)CSc1nc2ccccc2s1	-13%	8	u	17%	6
SMILES	LmPK inhibitor	CHX counter	Pf growth 96h	Pf growth 48h	Shiga toxin inh
COc1cc(/C=C/C(=O)OCC(=O)NCCN2C(=O)CSC2=O)ccc1OCC#N	x	x	10µM*	u	x
Cc1cccc(NC(=O)NC2CCCCCCC2)c1C	1%	-3	u	0%	-6
Cc1ccc(NC(=O)COC(=O)c2c(-c3ccccc3)noc2C)c(C)c1	x	x	-15%	-29%	x
CCN1CCN(Cc2ccc(NC(=O)Nc3ccccc3)cc2)CC1	-5%	46*	-11%	-23%	+
NC1=NC(=O)/C(=C\c2ccsc2)S1	0%	12	14%	-11%	-20
CC1CCN(C(=O)CCNS(=O)(=O)c2ccc3c(c2)oc(=O)n3C)CC1	1%	-2	u	-8%	-3
COc1cccc(-c2noc(C3CCCN(C(=O)c4ccc(F)cc4F)C3)n2)c1 (configuration not stated)	-1%	1	270%	11%	31
O=C(c1ccc([N+](=O)[O-])cc1Cl)N1CCN(c2ccccn2)CC1	6%	-3	-5%	-2%	-5
CCN1CCN(Cc2ccc(NC(=O)Nc3ccc(SC)cc3)cc2)CC1	-1%	44*	x	1.7µM*	58*
CCOc1ccc(OCc2ccc(C(=O)N/N=C(\C)c3ccccn3)cc2)cc1	-3%	40*	0.37µM*	0.37µM*	62
COC(=O)c1ccsc1NC(=O)CCc1ccccc1	-16%	48*	115%	131%	65*
COc1ccccc1CN(C)C(=O)CN1C(=O)c2ccccc2C1=O	-5%	3	u	13%	17
COc1ccc(Cn2c(=O)[nH]c3cc(C(=O)Nc4ccccc4C)ccc32)cc1	-5%	-1	-11%	-13%	-6
Cn1c(=N)n(CC(=O)c2ccc(Cl)c(Cl)c2)c2ccccc21	1%	3	u	-60%	23
CC(=O)Nc1c(C(=O)O)oc2ccccc12	0%	24*	-24%	97%	41
COc1ccc(-c2csc(-n3ncc(C(=O)O)c3C(F)(F)F)n2)cc1	0%	74*	40%	15%[0.00184 µM]	135*
CC(C)Sc1nc2sccc2c(=O)n1-c1ccccc1	7%	-2	u	-15%	19
O=C(Nc1cccnc1)c1ccccc1Oc1ccccc1	3%	3	30%	2%	-14
CCOP(=O)(OCC)C(NC(=O)Nc1ccc(C)c(Cl)c1)c1ccccc1 (configuration not stated)	1%	7	15µM*	u	19
CCOC(=O)c1oc2ccccc2c1CN1CCN(C)CC1	-2%	-5	13µM*	16%	-2
O=C(C1CCC(=O)N(C2CCCC2)C1)N1CCC(Oc2ccccc2Cl)CC1 (configuration not stated)	-6%	-1	10%	-21%	-23
OC(COc1ccc2cc(Br)ccc2c1)CN1CCOCC1 (configuration not stated)	0%	11	-26%	27%	37*
O=[N+]([O-])c1ccc(N2CCN(c3ccccn3)CC2)c(Cl)c1	-1%	22	u	u	59*
O=C(N/N=C/c1ccc2cccnc2c1)c1nc2ccccc2c(=O)[nH]1	-1%	30*	41%	46%	35*
CC1(c2cccc(Br)c2)NC(=O)N(CC(=O)N2CCc3ccccc32)C1=O (configuration not stated)	x	x	u	-1%	x
Cc1ccc(S(=O)(=O)Nc2ccc(Cl)cc2C(=O)c2ccc(F)cc2)cc1	2%	-5	u	-2%	-4
Cn1cc(C(=O)NS(=O)(=O)Nc2ccc(Br)cc2)c2ccccc21	-1%	7	u	-8%	-5
